# In PubChem BioAssay (NCATS):
# Records with an inconclusive call do not appear. Entries that show only a call come without a potency. Activity calls are given as the source filed them. Unless noted, the call rests on the fitted dose curve; in most records, active means well fitted curve in the direction sought with a large enough effect; inconclusive means small, poorly fitted or top-dose-only effect, or another doubt; inactive means no such curve, though single readings can be large; an effect the other way counts as inactive or inconclusive. Where a SMILES comes first, the peptide text is derived from it. [ ]: non-standard residue; d: D form. The star is where a group is joined. Dolaproine = CO[C@@H]([C@@H]1CCCN1)[C@@H](C)C(=O)O; Dil = CC[C@H](C)[C@H](NC)[C@@H](CC(=O)O)OC; Doe = c1ccc(C[C@H](N*)c2nccs2)cc1; Aib = CC(C)(N)C(=O)O
# Columns and labels:
# [1] = P-glycoprotein substrates identified in KB-8-5-11 adenocarcinoma cell line, qHTS therapeutic library screen (AID 1346987); further: nearly all actives have a fitted effect of over 65% in size; further: potency means the concentration at half of the fitted maximal effect
# Outline: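 Human cervical adenocarcinoma KB-8-5-11 cells, selected in colchicine to over-express P-gp and assayed without it, were exposed for 72 h to titrated compounds. An ATP-based luminescent viability signal gave AC50.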
# [2] = system: Zika virus NS2B-NS3 protease (unlinked complex); test: Primary screen GU Rhodamine qHTS for Zika virus inhibitors: Unlinked NS2B-NS3 protease assay (AID 1347159); further: nearly all actives have a fitted effect of over 60% in size; further: potency means the concentration at half of the fitted maximal effect
# Outline: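 Percent inhibition came from the 15-min rise in Rhodamine110 fluorescence (1.5 microM substrate, ~15% conversion), normalized to no-inhibitor and no-enzyme wells and Hill-fitted. Unlinked protease, 25 nM, pH 8.0 Tris buffer; compounds up to 114 microM, 15-min preincubation.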
# [3] = target: Cytochrome P450 2D6 (Homo sapiens) (UniProt P10635); test: Cytochrome P450 family 2 subfamily D member 6 (CYP2D6) small molecule antagonists: luciferase biochemical (cell-free) qHTS assay (AID 1645840; active means well fitted curve in the direction sought with a large enough effect in the repeat runs; an effect the other way counts as inactive or inconclusive; further: nearly all actives have a fitted effect of over 55% in size; further: potency means the concentration at half of the fitted maximal effect)
# Cytochrome P450 2D6 (Homo sapiens), sequence (P10635 whole entry, looked up): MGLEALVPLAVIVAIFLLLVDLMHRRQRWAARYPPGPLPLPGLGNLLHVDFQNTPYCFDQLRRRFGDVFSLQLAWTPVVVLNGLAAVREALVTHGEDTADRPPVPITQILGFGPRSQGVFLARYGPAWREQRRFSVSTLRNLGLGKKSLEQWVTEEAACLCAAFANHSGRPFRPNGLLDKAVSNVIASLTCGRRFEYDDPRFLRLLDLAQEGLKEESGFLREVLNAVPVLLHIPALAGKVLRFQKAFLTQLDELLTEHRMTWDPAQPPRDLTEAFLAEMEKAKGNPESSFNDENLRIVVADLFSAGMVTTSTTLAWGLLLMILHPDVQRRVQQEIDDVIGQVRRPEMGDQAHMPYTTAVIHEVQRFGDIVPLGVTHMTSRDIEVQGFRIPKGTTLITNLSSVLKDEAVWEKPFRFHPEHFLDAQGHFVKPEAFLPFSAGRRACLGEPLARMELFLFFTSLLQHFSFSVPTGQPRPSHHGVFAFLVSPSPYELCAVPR
# Outline: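 P450-Glo CYP2D6 system: proluciferin substrate converted by enzyme to luciferin, read by luminescence proportional to activity. Enzyme-substrate mix with compound 10 min at room temperature, then NADPH regeneration 1 h before detection reagent.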
# CRL-7250 [4] = test: Cytotoxic Profiling of Annotated Libraries Using Quantitative High-Throughput Screening (AID 1296008); conditions: Five cell lines viability, CellTiter-Glo ATP luminescence, 48-72 h; max response: stronger effect = lower value; further: nearly all actives have a fitted effect of over 60% in size; further: potency means the concentration at half of the fitted maximal effect
# Outline: (§1)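 Compounds were pin-transferred onto cells and incubated 48 or 72 hr at 37 degree Celsius, 95% humidity. CellTiter-Glo was added, plates sat 10 min at room temperature, then ATP-coupled luminescence was imaged as the viability read-out.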
# KB-3-1 = test: as above; conditions: Five cell lines viability, CellTiter-Glo ATP luminescence, 48-72 h; max response: stronger effect = lower value
# Outline: as §1
# SKOV3 = test: Primary qHTS to identify gynecologic anti-cancer compounds using libraries of approved drugs and bioactive compounds (AID 1345084); conditions: Gynecologic cancer cell panel viability, ATPlite luminescence, 48 h; series mostly up to 57.5 µM; further: nearly all actives have a fitted effect of over 55% in size; further: potency means the concentration at half of the fitted maximal effect
# Outline: (§2)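 Luminescence from the ATPlite ATP-monitoring reagent indicates viable cell number; lower signal means cytotoxicity. Cells received compound 16 h after seeding and were exposed for 48 h across five concentrations.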
# [5] = Primary qHTS for inhibitors of nuclear receptor binding SET domain protein 2 (NSD2) in an isogenic RCH-ACV NSD2 p.E1099K mutant (9B) (AID 1645876); further: nearly all actives have a fitted effect of over 70% in size; further: potency means the concentration at half of the fitted maximal effect
# [6] = Primary qHTS for inhibitors of nuclear receptor binding SET domain protein 2 (NSD2) in an RCH-ACV wild type WT cells (2C) (AID 1645877); further: nearly all actives have a fitted effect of over 70% in size; further: potency means the concentration at half of the fitted maximal effect
# [7] = target: Catechol O-methyltransferase (Homo sapiens) (UniProt P21964); test: Confirmatory Screen for Target Class Profiling of Small Molecule Inhibitors of Methyltransferases (AID 1745852; calls by dose curve; further: potency means the concentration at half of the fitted maximal effect); conditions: MTase-Glo luminescence, SAH detection, recombinant enzyme; measured here: COMT max response; stronger effect = lower value
# Catechol O-methyltransferase (Homo sapiens), sequence (P21964 whole entry, looked up): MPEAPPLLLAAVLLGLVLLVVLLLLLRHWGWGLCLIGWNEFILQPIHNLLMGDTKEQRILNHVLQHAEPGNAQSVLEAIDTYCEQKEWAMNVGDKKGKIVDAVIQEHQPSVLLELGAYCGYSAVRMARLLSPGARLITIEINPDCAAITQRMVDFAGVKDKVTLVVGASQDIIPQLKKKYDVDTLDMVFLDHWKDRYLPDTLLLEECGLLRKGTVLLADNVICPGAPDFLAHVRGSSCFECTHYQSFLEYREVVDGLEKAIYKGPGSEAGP
# [8] = target: Guanidinoacetate N-methyltransferase (Homo sapiens) (UniProt Q14353); test: as above; conditions: activity change, negative = inhibition: at 57.3 µM (top of the series) unless noted
# [9] = target: Nicotinamide N-methyltransferase (Homo sapiens) (UniProt P40261); test: as above; conditions: MTase-Glo luminescence, SAH detection, recombinant enzyme; measured here: NNMT max response; stronger effect = lower value
# Nicotinamide N-methyltransferase (Homo sapiens), sequence (P40261 whole entry, looked up): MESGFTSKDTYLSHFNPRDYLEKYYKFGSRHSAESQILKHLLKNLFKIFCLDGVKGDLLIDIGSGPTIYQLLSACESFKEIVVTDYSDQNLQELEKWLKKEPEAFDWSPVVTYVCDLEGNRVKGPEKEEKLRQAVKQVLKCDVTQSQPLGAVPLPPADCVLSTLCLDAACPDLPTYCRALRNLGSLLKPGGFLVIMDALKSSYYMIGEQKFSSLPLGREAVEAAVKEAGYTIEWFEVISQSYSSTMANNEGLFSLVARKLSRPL
# [10] = target: Phenylethanolamine N-methyltransferase (Homo sapiens) (UniProt P11086); test: as above; conditions: MTase-Glo luminescence, SAH detection, recombinant enzyme; measured here: PNMT max response; stronger effect = lower value
# Phenylethanolamine N-methyltransferase (Homo sapiens), sequence (P11086 whole entry, looked up): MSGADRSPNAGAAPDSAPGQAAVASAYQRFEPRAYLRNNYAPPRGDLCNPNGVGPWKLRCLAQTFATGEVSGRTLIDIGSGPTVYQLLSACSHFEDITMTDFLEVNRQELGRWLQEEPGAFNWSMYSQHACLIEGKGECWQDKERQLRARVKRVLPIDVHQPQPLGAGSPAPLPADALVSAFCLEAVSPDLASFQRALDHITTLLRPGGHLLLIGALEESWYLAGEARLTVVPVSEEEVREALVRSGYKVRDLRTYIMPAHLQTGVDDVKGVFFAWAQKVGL
# HACAT = test: qHTS assay to identify novel small-molecules to repurpose for Merkel cell carcinoma treatment (AID 1296009); conditions: MCC and control cell lines, CellTiter-Glo viability, 72 h; at 44.8 µM (top of the series) unless noted; further: nearly all actives have a fitted effect of over 60% in size
# Outline: (§3)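 Luminescence from CellTiter-Glo, read 10 min after addition at room temperature, reported viability following a 72 hr, 37 degree celsius treatment with NPC or MIPE compounds in titration; values normalized to plate controls.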
# HeLa = test: Primary qHTS to identify gynecologic anti-cancer compounds using libraries of approved drugs and bioactive compounds (AID 1345084); conditions: Gynecologic cancer cell panel viability, ATPlite luminescence, 48 h; series mostly up to 57.5 µM; further: nearly all actives have a fitted effect of over 55% in size; further: potency means the concentration at half of the fitted maximal effect
# Outline: as §2
# CRL-7250 [11] = test: qHTS assay to identify novel small-molecules to repurpose for Merkel cell carcinoma treatment (AID 1296009); conditions: MCC and control cell lines, CellTiter-Glo viability, 72 h; series mostly up to 92 µM; further: nearly all actives have a fitted effect of over 60% in size
# Outline: as §3
# NIH3T3 = test: as above; conditions: MCC and control cell lines, CellTiter-Glo viability, 72 h; at 44.8 µM (top of the series) unless noted
# Outline: as §3
# HEK293 = test: Cytotoxic Profiling of Annotated Libraries Using Quantitative High-Throughput Screening (AID 1296008); conditions: Five cell lines viability, CellTiter-Glo ATP luminescence, 48-72 h; max response: stronger effect = lower value; further: nearly all actives have a fitted effect of over 60% in size; further: potency means the concentration at half of the fitted maximal effect
# Outline: as §1
# [12] = target: Cytochrome P450 2C9 (Homo sapiens) (UniProt P11712); test: Cytochrome P450 family 2 subfamily C member 9 (CYP2C9) small molecule antagonists: luciferase biochemical (cell-free) qHTS assay (AID 1645842; active means well fitted curve in the direction sought with a large enough effect in the repeat runs; an effect the other way counts as inactive or inconclusive; further: nearly all actives have a fitted effect of over 55% in size)
# Cytochrome P450 2C9 (Homo sapiens), sequence (P11712 whole entry, looked up): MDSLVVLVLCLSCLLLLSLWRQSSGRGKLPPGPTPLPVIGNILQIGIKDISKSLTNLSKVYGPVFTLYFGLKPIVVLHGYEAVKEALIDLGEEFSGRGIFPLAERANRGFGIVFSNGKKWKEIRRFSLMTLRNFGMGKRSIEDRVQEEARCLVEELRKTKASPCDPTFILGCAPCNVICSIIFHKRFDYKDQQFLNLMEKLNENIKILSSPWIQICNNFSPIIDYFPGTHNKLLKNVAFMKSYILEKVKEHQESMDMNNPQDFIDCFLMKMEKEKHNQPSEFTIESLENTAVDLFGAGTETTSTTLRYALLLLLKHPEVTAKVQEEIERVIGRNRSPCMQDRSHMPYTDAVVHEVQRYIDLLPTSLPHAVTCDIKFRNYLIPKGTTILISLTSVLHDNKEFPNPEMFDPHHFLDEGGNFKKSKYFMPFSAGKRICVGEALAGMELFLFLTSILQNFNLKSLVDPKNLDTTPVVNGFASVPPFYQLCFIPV
# Outline: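 P450-Glo CYP2C9 system: proluciferin substrate with enzyme in mix containing 0.4% BSA, 10 min at room temperature, then NADPH regeneration solution added and incubated 1 h at 37C. Detection reagent stopped reaction; luminescence read after 20 min as RLU.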
smiles,measurement,setting,value
C[C@H]1CN(CC[C@H](O)C2CCCCC2)CC[C@@]1(C)c1cccc(O)c1,Potency,[1],inactive
same,Potency,[2],inactive
same,Potency,[3],5350 nM (active)
same,max response,CRL-7250 [4],4.91% (inactive)
same,max response,KB-3-1,-5.46% (inactive)
same,Potency,SKOV3,inactive
Clc1ccc([C@]23CNC[C@H]2C3)cc1Cl,Potency,[1],inactive
same,Potency,[5],inactive
same,Potency,[6],inactive
same,activity,[7],-0.0723%
same,"activity change, negative = inhibition",[8],2.99%
same,activity,[9],-7.01%
same,activity,[10],-90.8%
same,max response,CRL-7250 [4],-9.42% (inactive)
same,max response,KB-3-1,-2.06% (inactive)
same,outcome,HACAT,inactive
same,Potency,HeLa,inactive
CCCCCn1cc(C(=O)Oc2cccc3cccnc23)c2ccccc21,Potency,[1],inactive
same,Potency,[3],inactive
same,outcome,CRL-7250 [4],inactive
same,Potency,CRL-7250 [11],inactive
same,Potency,HeLa,inactive
same,Potency,SKOV3,inactive
CC1(C)C(=O)N(c2ccc(C#N)c(C(F)(F)F)c2)C(=S)N1c1ccc(C(N)=O)c(F)c1,Potency,[1],inactive
same,Potency,[2],inactive
same,Potency,[3],inactive
same,Potency,[5],inactive
same,Potency,[6],inactive
same,max response,CRL-7250 [4],4.24% (inactive)
same,max response,KB-3-1,-16.1% (inactive)
same,outcome,HACAT,inactive
same,Potency,HeLa,inactive
same,Potency,SKOV3,inactive
NCCCCCNC1(c2ccccc2)CCCCC1,Potency,[1],inactive
same,Potency,[3],2130 nM (active)
same,max response,CRL-7250 [4],-4.91% (inactive)
same,max response,KB-3-1,-2.11% (inactive)
same,outcome,HACAT,inactive
same,Potency,HeLa,inactive
same,Potency,SKOV3,inactive
C[C@]12CC[C@@H](O[C@@H]3O[C@H](CO)[C@@H](O)[C@H](O)[C@H]3O)C[C@@]1(O)CCC1C2CC[C@]2(C)[C@@H](C3=CC(=O)OC3)CC[C@]12O (some centres not stated),Potency,[1],159 nM (active)
same,Potency,[2],inactive
same,Potency,[5],79.6 nM (active)
same,Potency,[6],112 nM (active)
same,Potency,CRL-7250 [4],126 nM (active)
same,Potency,KB-3-1,200 nM (active)
same,outcome,NIH3T3,inactive [at 17.4 µM]
same,Potency,HeLa,398 nM (active)
same,Potency,SKOV3,355 nM (active)
C#CC1(O)CCC2C3CCC4=CC(=O)CCC4=C3C=CC21C (configuration not stated),Potency,[1],2910 nM (active)
same,max response,CRL-7250 [4],-2.47% (inactive)
same,Potency,KB-3-1,6510 nM (active)
same,outcome,HACAT,inactive
same,Potency,HeLa,1120 nM (active)
same,Potency,SKOV3,inactive
C[C@@H]1CCC2[C@@H](C)C(=O)OC3O[C@@]4(C)CCC1[C@]32OO4 (some centres not stated),Potency,[1],inactive
same,Potency,[2],inactive
same,max response,CRL-7250 [4],-1.83% (inactive)
same,max response,KB-3-1,-7.11% (inactive)
same,Potency,HeLa,inactive
same,Potency,SKOV3,inactive
CC(=O)O[C@H]1C[C@@H](C)O[C@H]2O[C@@H]3CC4CC[C@@H]5C(CC[C@]6(C)[C@@H](C7=CC(=O)OC7)CC[C@]56O)[C@@]4(C=O)C[C@H]3O[C@]21O (some centres not stated),Potency,[1],86.2 nM (active)
same,Potency,[5],48.3 nM (active)
same,Potency,[6],68.2 nM (active)
same,Potency,CRL-7250 [4],43.2 nM (active)
same,Potency,KB-3-1,68.5 nM (active)
same,Potency,HeLa,126 nM (active)
same,Potency,SKOV3,112 nM (active)
C=C1C(=O)O[C@@H]2[C@H]3C(=C)[C@@H](O)C[C@H]3C(=C)C[C@@H](O)[C@@H]12,Potency,[1],inactive
same,Potency,[5],16300 nM (active)
same,Potency,[6],6490 nM (active)
same,max response,CRL-7250 [4],-8.41% (inactive)
same,Potency,SKOV3,inactive
CC[C@H](C)[C@@H]([C@@H](CC(=O)N1CCC[C@H]1[C@H](OC)[C@@H](C)C(=O)N[C@@H](Cc1ccccc1)c1nccs1)OC)N(C)C(=O)[C@@H](NC(=O)C(C)(C)N)C(C)C (H-[Aib]V[Dil][Dolaproine]-Doe),Potency,[1],146 nM (active)
same,Potency,[5],inactive
same,Potency,[6],inactive
same,max response,HEK293,-94.9% (inactive)
same,Potency,KB-3-1,1 nM (active)
same,outcome,HACAT,inactive
same,Potency,SKOV3,inactive
CCOC(=O)Nc1ccc(NCc2c(C)cc(C)cc2C)cc1N,Potency,[2],inactive
same,Potency,[3],2130 nM (active)
same,Potency,[12],inactive
same,Potency,[5],18300 nM (active)
same,Potency,[6],9160 nM (active)
same,outcome,CRL-7250 [4],inactive
same,Potency,CRL-7250 [11],inactive
same,Potency,HeLa,inactive
same,Potency,SKOV3,inactive
Cc1ccccc1C1=CCN(C)CC1,Potency,[1],inactive
same,Potency,[2],inactive
same,Potency,[5],inactive
same,Potency,[6],inactive
same,max response,HEK293,-19.5% (inactive)
same,max response,KB-3-1,6.53% (inactive)
same,Potency,HeLa,inactive
C[C@H]1CCC[C@H](O)CCC/C=C/c2cc(O)cc(O)c2C(=O)O1,Potency,[5],14500 nM (active)
same,Potency,[6],14500 nM (active)
same,activity,[7],-96.3%
same,Potency,[8],3410 nM (active)
same,activity,[9],-89%
same,activity,[10],-98.1%
same,outcome,CRL-7250 [4],inactive
same,Potency,CRL-7250 [11],inactive
same,outcome,NIH3T3,inactive
same,Potency,HeLa,inactive
same,Potency,SKOV3,inactive
CN1C(=O)[C@]23CC4C(C)(C)[C@@]5(C[C@@]41CN2CC[C@@]3(C)O)C(=O)Nc1c5ccc2c1OC=CC(C)(C)O2 (some centres not stated),Potency,[1],inactive
same,Potency,[2],7080 nM (active)
same,Potency,[5],inactive
same,max response,CRL-7250 [4],-5.32% (inactive)
same,Potency,HeLa,inactive
same,Potency,SKOV3,inactive
C/C=C(\C)C(=O)O[C@H]1CC2C(=C1C)[C@H]1OC(=O)[C@](C)(O)[C@]1(O)[C@H](OC(=O)CCC)C[C@@]2(C)OC(C)=O (some centres not stated),Potency,[1],inactive
same,Potency,[2],inactive
same,Potency,[5],1000 nM (active)
same,Potency,[6],709 nM (active)
same,Potency,CRL-7250 [4],2240 nM (active)
same,Potency,SKOV3,inactive
Cc1[nH]c2ccc(Cl)cc2c1CCN(C)C,Potency,[1],inactive
same,Potency,[2],inactive
same,Potency,[3],3380 nM (active)
same,Potency,[12],inactive
same,Potency,[5],inactive
same,activity,[7],-4.16%
same,"activity change, negative = inhibition",[8],-1.82%
same,activity,[9],-4.68%
same,activity,[10],-3.11%
same,max response,CRL-7250 [4],-0.626% (inactive)
same,max response,KB-3-1,3.8% (inactive)
same,outcome,NIH3T3,inactive
same,Potency,HeLa,inactive
